The values below come from ChEMBL document CHEMBL3988442, “University of Dundee, Small-Polar-MMV Screening Library” (2021).

The structures appear in SMILES notation. Among all 48,000 compounds or so, about 13,000 (27%) showed an effect of 50% or more. The list shows a part of the results.

For this assay, the system named is Wolbachia pipientis. Kind of assay: Anti-Wolbachia Cell-Based Screen. The class given is functional. The arrangement: scale not given: in the data most compounds retested in dose-response had high values. The settings on record: 5 µM.
For the compound `Cc1nnc(NC(=O)CN2CCCC(c3ccn[nH]3)C2)s1` (stereo not given), the “Percent Effect” value is recorded as 8.304%. Next, `Cn1c(C(=O)N2CCC(C(=O)N3CCCC3)CC2)c(Cl)c2ccccc21`: 1.615%; `COCCn1ccnc1C1CCN(c2cccc(C(=O)O)n2)CC1`: -10.3%. With `Cl.c1csc(-c2noc(C3CCCNC3)n2)c1` (stereo not given), the “Percent Effect” value is 100.6%. In the case of `Cc1ccsc1C(=O)N1CCN(Cc2cscn2)CC1`, the “Percent Effect” value turned out to be 118.4%. Take `O=C(c1cnccn1)N1CCCC(Cc2cccc3ncccc23)C1` (stereo not given): the “Percent Effect” value worked out at 146.1%. Turning to `CSCCC1c2nc[nH]c2CCN1Cc1cc(Cl)ccc1O` (stereo not given), the “Percent Effect” value is -0.8881%. On to `Cc1nc(C)n(CC2CCCN(c3ccnc(-c4ccccc4)n3)C2)n1` (stereo not given), for which the “Percent Effect” value is -14.72%. For the compound `O=C(C[S+]([O-])Cc1ccc(F)cc1Cl)N1CCc2sccc2C1` (stereo not given), the “Percent Effect” value is listed as -9.716%. On to `O=C(C1CC=CC1)N1CCCn2nnc(CNc3ncccn3)c2C1`, for which the “Percent Effect” value worked out at 108.6%.

`CCc1nc(NS(=O)(=O)c2ccc(F)cc2Cl)no1`: the “Percent Effect” value is 2.388%.

For the compound `CCS(=O)(=O)c1ncc(CN2CCN(C)CC2)n1CCc1ccccc1`, the “Percent Effect” value was 2.419%. Take `CN(Cc1ccc(C#N)cc1)Cn1nccc1-c1cccnc1`: the “Percent Effect” value was 11.16%. `Cc1c(C(=O)N(C)C)cccc1N(C)S(C)(=O)=O`: the “Percent Effect” value was found to be 107%. As to `CN(Cc1noc2c1CCCC2)C(=O)CN1C(=O)CSc2ccccc21`, the “Percent Effect” value is recorded as 0.5887%. For `O=C(NCC1CCCOC1)c1ccc(-c2cccs2)[nH]c1=O` (stereo not given), the “Percent Effect” value came out at 1.044%. The figure for `Cc1cc(NCCc2nnc(N)s2)nc(-c2ccccc2)n1` is 97.75%. `Cc1cc(C(=O)Nc2ccn(CCCN3CCCC3)n2)no1`: the “Percent Effect” value is reported as 96.67%.

For the compound `CCc1nn(C)c(CC)c1CNC(=O)Nc1cccc2c1CCN2C`, the “Percent Effect” value is -5.732%. As for `Oc1ncccc1-c1nc(-c2cccc(CN3CCOCC3)c2)no1`, the “Percent Effect” value was determined as -1.647%.

With `Cc1ccc(CN2CC[C@H]3C[C@@H](c4nc(C5CC5)cs4)O[C@@H]3C2)o1`, the “Percent Effect” value is reported as -2.385%. In the case of `Cc1nnc(N2C[C@@H](OCC3CCCC3)[C@H]3OCCC[C@H]32)s1.O=C(O)C(F)(F)F`, the “Percent Effect” value is given as -7.489%.

As for `Cn1ccnc1COc1ccc(COC(=O)C2CCCO2)cc1` (stereo not given), the “Percent Effect” value was 0.9583%. Turning to `Nc1ccc(C(=O)N2CCC(Oc3cccc(C(F)(F)F)c3)CC2)cn1`, the “Percent Effect” value is -4.227%. On to `CCc1nc(CN(C)c2nccc(N3CCCC(O)C3)n2)no1` (stereo not given), for which the “Percent Effect” value came out at 114.5%. Turning to `Cc1cc(C(=O)N2CCC(n3cc(CO)nn3)CC2)ccc1F`, the “Percent Effect” value turned out to be 2.644%. `CCn1c(C)nnc1SCCNc1nc(C)nc2ncccc12`: the “Percent Effect” value is -6.645%.

As for `Cc1cc(CNc2ccnn2CC(C)C)ccc1-n1cncn1`, the “Percent Effect” value came to -23.25%. Turning to `CC(=O)c1cccc(NC(=O)Cn2cnc(-c3cccs3)cc2=O)c1`, the “Percent Effect” value came out at 8.004%. The figure for `Cc1cncc(C(=O)N2C[C@@H]3CN(S(C)(=O)=O)CCO[C@@H]3C2)c1.O=C(O)C(F)(F)F` is 122.6%; for `CNC(=O)[C@@H](c1ccccc1)N1CCC[C@H]1C(=O)NCc1ccccn1.Cl.Cl` it is -0.04544%. As for `COc1ccc(N(Cc2ccco2)C(=O)C2CCCO2)cc1F` (stereo not given), the “Percent Effect” value was 12.44%.

Take `CCN(C)c1ncnc2c1CCN(C(=O)c1ccc(C)o1)CC2`: the “Percent Effect” value is reported as 16.8%.

Take `COc1ccccc1N1CCN(c2nc(N)nc3[nH]cnc23)CC1`: the “Percent Effect” value turned out to be 106.2%. Next, `COc1cc(OC)c(CNC(=O)NCc2ccc(C#N)cc2)c(OC)c1`: 1.359%. Regarding `CC(CCc1ccccc1)CC(=O)NC1CCN(CC(N)=O)CC1` (stereo not given), the “Percent Effect” value is recorded as -10.07%. On to `CCCc1cc(C(=O)N2C[C@H]3CCC[C@@]3(CO)C2)[nH]n1`, for which the “Percent Effect” value is on record as 14.56%. Turning to `Fc1cccc(-c2nnn3c2COC(CNCc2nccs2)C3)c1.O=C(O)C(F)(F)F` (stereo not given), the “Percent Effect” value is -16.9%. Next, `CN1CCN(c2ccc(NC(=O)c3cccs3)c(C(F)(F)F)c2)CC1`: -12.21%; `Cc1nnsc1C(=O)N1CCCCC1c1cc2nc(C)c(C)c(O)n2n1` (stereo not given): 136.2%; `COc1ccc(C(=O)N2C[C@@H](O)[C@H](NCc3cnc(C)cn3)C2)cc1`: 111.7%.

On to `COCCCN1C(=O)CC[C@H]2CN(Cc3ncc[nH]3)CC[C@H]21`, for which the “Percent Effect” value is reported as -5.769%.

As to `CC(C)CS(=O)(=O)CC(=O)N(C)Cc1ccc(OC(F)F)cc1`, the “Percent Effect” value is reported as -10.21%.

Turning to `O=C(O)c1cc(-c2ccncc2)cc(S(=O)(=O)N2CCSCC2)c1`, the “Percent Effect” value is on record as -4.815%. As to `CCC(C)NS(=O)(=O)Cc1cccc(NC(=O)c2cc[nH]c2C)c1` (stereo not given), the “Percent Effect” value is listed as 3.733%. Consider `COc1ccc(C2CCCN2C(=O)c2cc3c([nH]c2=O)CCC3)cc1` (stereo not given), for which the “Percent Effect” value turned out to be -1.742%. Take `CN(C)C[C@H]1O[C@H](Cc2cc(-c3ccccn3)on2)CC[C@@H]1O`: the “Percent Effect” value was -5.695%.

For `CCC1(c2ccc(NS(=O)(=O)c3ccc(Cl)s3)cc2)CCC(=O)NC1=O` (stereo not given), the “Percent Effect” value worked out at 13.42%. On to `CNC(=O)CC1COCCN1C(=O)C1(c2ccc(Cl)cc2)CCC1` (stereo not given), for which the “Percent Effect” value is listed as -7.784%.

Regarding `CC(NC(=O)COc1ccccc1C(=O)O)c1ccc(F)cc1` (stereo not given), the “Percent Effect” value is -21.32%. Turning to `CCN1CC2(CCN(C(=O)C(C)Oc3ccc(F)cc3F)CC2)OC1=O` (stereo not given), the “Percent Effect” value was -0.4228%. On to `O=C(NCC1CCCOC1)c1ccc(-c2ccccc2)[nH]c1=O` (stereo not given), for which the “Percent Effect” value is reported as 111.2%.

With `COc1ccc2[nH]cc(C(=O)N3C[C@@H](O)[C@H](N4CCOCC4)C3)c2c1`, the “Percent Effect” value came to 129.4%.

With `CCCc1noc(C(C)N2CCN(c3ccc(C#N)cn3)CC2)n1` (stereo not given), the “Percent Effect” value amounted to 130.1%.

As for `COc1cc(CN2CCN(CC3CC3)[C@@H]3CS(=O)(=O)C[C@@H]32)cc(OC)c1`, the “Percent Effect” value is recorded as -1.299%.

Regarding `O=C(c1ccnnc1)N1CCO[C@H]2[C@@H](OCc3cccnc3)CC[C@@H]21`, the “Percent Effect” value is -4.529%. Take `O=C1CC(c2cccs2)c2cnn(C3CCCC3)c2N1` (stereo not given): the “Percent Effect” value was 48.91%.

For `O=C1C(N2CC[C@@H](O)C2)CCCN1Cc1cccc(C(F)(F)F)c1` (stereo not given in full), the “Percent Effect” value was 107.1%. Next, `COc1ccc(Cl)cc1NCC(=O)NCCNc1ncccn1`: 100.4%; `Cc1cc(N(Cc2ccccc2F)C2CC2)n2nc(C(F)(F)F)nc2n1`: 37.88%. Take `CCN(C(=O)c1ccc2nnc(C3CCN(CCOC)C3)n2c1)C(C)C.O=C(O)C(F)(F)F` (stereo not given): the “Percent Effect” value is on record as 2.172%.

In the case of `CC(=O)c1cccc(OCC(=O)N(CC(C)C)C2CCN(C)CC2)c1`, the “Percent Effect” value was -3.463%. Consider `Cc1cc(C)n2nc(CC(=O)N3CC[C@H]4NCCC[C@]4(CO)C3)nc2n1`, for which the “Percent Effect” value was found to be 5.114%. For `O=C(CCNC(=O)C1=Cc2ccccc2OC1)Nc1cccnc1`, the “Percent Effect” value amounted to -5.743%.

Regarding `CN(CCC(C)(C)O)C(=O)C1CCC(=O)N(Cc2ccc(Cl)cc2)C1` (stereo not given), the “Percent Effect” value is reported as -7.945%. `CNC(=O)COC1COC2(CCN(c3ccc(C)nn3)CC2)C1.O=C(O)C(F)(F)F` (stereo not given): the “Percent Effect” value is reported as -17.84%.

Take `CN(C)c1ccc(C(=O)N2CCCC2c2ccc(Cl)cc2)nn1` (stereo not given): the “Percent Effect” value is recorded as -0.3166%. Next, `O=C1C(NCc2nnc3n2CCCC3)CCCN1c1cccc(F)c1` (stereo not given): -1.768%; `C[S+]([O-])CCNCc1ccc(OCc2cscn2)cc1` (stereo not given): 1.801%; `CCNC(=O)[C@@H]1C[C@H](N)CN1C(=O)Cc1cc(C)ccc1C`: -8.677%. Take `CN1CCC(NC(=O)c2cc(Br)cc(Cl)c2O)C1=O` (stereo not given): the “Percent Effect” value turned out to be 91.47%. In the case of `CN1CCC2(CC1)CN(C(=O)c1onc3ccccc13)CCCN2C`, the “Percent Effect” value is on record as 72.92%.

On to `CC(C)Cn1ccc2c(NC(=O)c3n[nH]c4c3CCC4)cccc21`, for which the “Percent Effect” value is 106.4%. Take `CCC(=O)NCc1ccccc1Cn1ccnc1`: the “Percent Effect” value is on record as 2.122%. The figure for `O=C(Cc1ccc(F)cc1)N1CCCC(c2n[nH]c3nccnc23)C1` (stereo not given) is 91.78%; for `Cc1nc(CN2CCn3cc(CNC(=O)C4CCC4)nc3C2)cs1.O=C(O)C(F)(F)F` it is -18.19%; for `O=C(NC1CC2(CCN(CCO)CC2)c2ccccc21)c1ccncc1.O=C(O)C(F)(F)F.O=C(O)C(F)(F)F` (stereo not given) it is -8.101%. The figure for `O=C(NCCC1=CCCCC1)NCc1nnc2n1CCC2` is 7.36%; for `CCC(C)(NCC(=O)Nc1ccccc1)c1nc(C)cs1` (stereo not given) it is -1.246%. For `NC(=O)CCn1cc(CNCc2csc(N)n2)c2ccccc21`, the “Percent Effect” value is -0.3339%. Regarding `COCC1CC2(CCN(Cc3nc(C)cs3)CC2)CO1` (stereo not given), the “Percent Effect” value came out at 102%. As for `CCOc1nc2cnccc2n(CC(=O)NCCc2ccccc2)c1=O`, the “Percent Effect” value is listed as 107.7%. On to `Nc1ncc(CN2C[C@H](C3CC3)[C@@H](N)C2)cn1`, for which the “Percent Effect” value is -6.254%. Regarding `Cc1cnc(C(=O)N2CCCC(Cn3cc(C4CC4)nn3)C2)cn1` (stereo not given), the “Percent Effect” value is recorded as 1.892%.

On to `c1cnnc(N[C@@H]2CC[C@@H]3CN(Cc4c[nH]c5ccccc45)C[C@@H]32)c1`, for which the “Percent Effect” value was determined as 81.26%. As for `O=C(c1cccnc1)N1CCC(Oc2cccc(C(F)(F)F)c2)CC1`, the “Percent Effect” value was 6.335%. For the compound `Cc1ccc(-c2ccnc(N[C@H]3COC[C@@H]3N3CCCCC3)n2)c(C)n1`, the “Percent Effect” value is recorded as 10.8%. For the compound `O=C(NCc1ccccc1CN1CCC(O)CC1)Nc1ccccn1`, the “Percent Effect” value is -0.8138%. The figure for `Cc1ccccc1N1CCN(c2cc(N(C)C)ncn2)C(C)C1` (stereo not given) is 2.423%; for `Oc1ccccc1-c1cc(-c2nc(C3CC3)n[nH]2)[nH]n1` it is -8.043%. Next, `CC(=O)N(Cc1ncc(C)o1)C1CCN(CCc2cccs2)C1` (stereo not given): 95.79%; `O=C(c1n[nH]c(=O)c2ccccc12)N1CCCC1Cn1cccn1` (stereo not given): 110.2%. For the compound `CN(C)CCn1c2c(ccc1=O)CC(NC(=O)c1cnccn1)CC2.O=C(O)C(F)(F)F` (stereo not given), the “Percent Effect” value came to 97.98%. As for `Cn1nccc1-c1nnn2c1COCC(CNCC1CC1)C2.O=C(O)C(F)(F)F.O=C(O)C(F)(F)F` (stereo not given), the “Percent Effect” value is 95.94%. For `Cc1ccc(CN(C(=O)NCC(c2cccs2)N(C)C)C2CC2)o1` (stereo not given), the “Percent Effect” value is given as 16.5%.

As for `Cl.OC1CCN(Cc2c(C3CCCNC3)[nH]c3ncccc23)CC1` (stereo not given), the “Percent Effect” value turned out to be -8.296%. `Cc1nn(C)cc1S(=O)(=O)N[C@@H]1CCC[C@@H](n2ccnc2)[C@@H]1O`: the “Percent Effect” value is listed as 85.24%. As for `Cn1c(=O)n(C)c2nc(Cl)c(CC(=O)c3ccc(F)cc3)n2c1=O`, the “Percent Effect” value is on record as 131.2%. With `Cc1ccc(N2CCCC(NC(=O)Nc3cnn(C)c3)C2=O)cc1` (stereo not given), the “Percent Effect” value came to 10.21%. As for `COCc1nnc(-c2cccc(C(=O)N(C(C)C)C3CCC3)c2)o1`, the “Percent Effect” value is recorded as 24.51%.

Regarding `CCn1cc(CN2C[C@H]3CC[C@@H]2CN(C(=O)c2cnccn2)C3)cn1`, the “Percent Effect” value is on record as 6.074%. As for `COCCN(Cc1sccc1C)Cc1nccn1CCOC`, the “Percent Effect” value was 4.16%.

With `Cn1cc(CN2CCO[C@@H]3CN(Cc4ccoc4)C[C@@H]3C2)cn1.O=C(O)C(F)(F)F.O=C(O)C(F)(F)F`, the “Percent Effect” value is on record as 9.777%. `O=S(=O)(NCC1CCOc2ccccc2C1)N1CCOCC1` (stereo not given): the “Percent Effect” value is given as 11.66%. For the compound `CC1COc2ccccc2N1C(=O)c1cscn1` (stereo not given), the “Percent Effect” value is recorded as -0.3654%.
